{"source": "PubChem BioAssay (EPA / NIEHS)", "key": {"[1]": {"biological_target": "human Ephrin type-A Receptor 1 (EphA1), EPHA1 (gene 2041) (UniProt P21709)", "sequence (P21709 whole entry, looked up)": "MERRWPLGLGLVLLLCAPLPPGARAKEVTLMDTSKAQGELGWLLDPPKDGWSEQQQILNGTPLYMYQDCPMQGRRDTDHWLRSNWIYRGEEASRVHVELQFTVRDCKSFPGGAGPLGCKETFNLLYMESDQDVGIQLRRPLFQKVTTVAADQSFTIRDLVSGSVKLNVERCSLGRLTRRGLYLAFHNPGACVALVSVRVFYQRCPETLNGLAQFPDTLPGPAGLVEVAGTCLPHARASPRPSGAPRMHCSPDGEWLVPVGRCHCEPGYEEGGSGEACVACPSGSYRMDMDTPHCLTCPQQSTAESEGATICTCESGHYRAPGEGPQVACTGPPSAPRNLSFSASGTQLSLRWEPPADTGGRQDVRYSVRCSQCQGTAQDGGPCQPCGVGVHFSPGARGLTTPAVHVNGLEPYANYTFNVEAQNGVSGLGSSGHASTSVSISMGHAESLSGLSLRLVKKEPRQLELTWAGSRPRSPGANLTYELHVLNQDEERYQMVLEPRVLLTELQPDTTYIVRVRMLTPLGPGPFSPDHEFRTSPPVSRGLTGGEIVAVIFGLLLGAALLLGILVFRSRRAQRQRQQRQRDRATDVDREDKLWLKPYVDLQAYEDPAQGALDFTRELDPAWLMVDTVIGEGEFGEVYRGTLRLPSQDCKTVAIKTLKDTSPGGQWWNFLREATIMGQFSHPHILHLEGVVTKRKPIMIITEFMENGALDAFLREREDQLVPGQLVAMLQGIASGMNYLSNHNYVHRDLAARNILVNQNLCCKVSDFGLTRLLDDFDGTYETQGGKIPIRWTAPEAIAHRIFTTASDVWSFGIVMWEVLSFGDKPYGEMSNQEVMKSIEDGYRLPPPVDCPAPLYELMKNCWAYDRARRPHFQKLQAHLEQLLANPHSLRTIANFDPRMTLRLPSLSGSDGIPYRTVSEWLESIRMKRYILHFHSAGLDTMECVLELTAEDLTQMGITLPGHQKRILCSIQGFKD", "experiment": "NVS_ENZ_hEphA1: NovaScreen (NVS) Enzymatic Assay for human Ephrin type-A Receptor 1 (EphA1) (AID 2283158)", "outline": "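Cell-free kinase activity with recombinant protein, 1 hour after dosing; product separated by electrophoretic mobility shift, fluorescence read. Primary screen at 25 uM in duplicate; hits run as concentration-response up to 50 uM, relative to DMSO.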"}, "[2]": {"biological_target": "human Mitogen-Activated Protein Kinase 1 (MAPK 1), MAPK1 (gene 5594) (UniProt P28482)", "sequence (P28482 whole entry, looked up)": "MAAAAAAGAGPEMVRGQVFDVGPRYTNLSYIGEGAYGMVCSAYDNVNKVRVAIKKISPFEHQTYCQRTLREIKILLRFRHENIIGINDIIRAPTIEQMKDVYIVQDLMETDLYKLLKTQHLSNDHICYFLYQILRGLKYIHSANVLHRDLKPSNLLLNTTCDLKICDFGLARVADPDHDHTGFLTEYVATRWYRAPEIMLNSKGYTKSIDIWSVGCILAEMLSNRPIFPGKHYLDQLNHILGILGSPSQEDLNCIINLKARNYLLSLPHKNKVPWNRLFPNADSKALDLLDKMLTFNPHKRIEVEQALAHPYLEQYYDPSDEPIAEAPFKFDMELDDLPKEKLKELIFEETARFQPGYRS", "experiment": "NVS_ENZ_hMAPK1: NovaScreen (NVS) Enzymatic Assay for human Mitogen-Activated Protein Kinase 1 (MAPK 1) (AID 2283175)", "outline": "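Cell-free recombinant human MAPK1 enzymatic assay, fluorescence/electrophoretic mobility shift read at 1 h; loss of signal vs DMSO. Primary screen in duplicate at 25 uM; actives (e.g. ≥30% inhibition) run as concentration-response up to 50 uM.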"}, "[3]": {"biological_target": "human FYN Proto-Oncogene, Src family Tyrosine Kinase (Fyn), FYN (gene 2534) (UniProt P06241)", "sequence (P06241 whole entry, looked up)": "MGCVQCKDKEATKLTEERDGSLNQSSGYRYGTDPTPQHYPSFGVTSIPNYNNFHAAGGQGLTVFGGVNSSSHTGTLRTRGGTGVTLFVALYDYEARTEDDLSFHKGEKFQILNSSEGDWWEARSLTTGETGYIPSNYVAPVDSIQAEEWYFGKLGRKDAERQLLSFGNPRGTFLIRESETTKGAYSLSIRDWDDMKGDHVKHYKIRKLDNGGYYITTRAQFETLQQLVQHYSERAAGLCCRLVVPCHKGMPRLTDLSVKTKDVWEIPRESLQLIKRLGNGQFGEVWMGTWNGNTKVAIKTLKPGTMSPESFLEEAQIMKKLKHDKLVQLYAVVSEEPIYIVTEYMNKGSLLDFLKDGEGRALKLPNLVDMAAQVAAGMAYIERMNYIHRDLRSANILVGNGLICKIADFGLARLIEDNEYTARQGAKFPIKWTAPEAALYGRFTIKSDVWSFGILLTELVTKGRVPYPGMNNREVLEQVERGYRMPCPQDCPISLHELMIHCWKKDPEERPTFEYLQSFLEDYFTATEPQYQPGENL", "experiment": "NVS_ENZ_hFyn: NovaScreen (NVS) Enzymatic Assay for human FYN Proto-Oncogene, Src family Tyrosine Kinase (Fyn) (AID 2283161)", "outline": "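Recombinant enzyme with fluorescent substrate, product separated by electrophoretic mobility shift; read 1 h after dosing. Duplicate 25 uM single-point screen, actives retested in concentration series; loss of signal vs DMSO.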"}, "[4]": {"biological_target": "Histone deacetylase 3 (Homo sapiens) (UniProt O15379)", "sequence (O15379 whole entry, looked up)": "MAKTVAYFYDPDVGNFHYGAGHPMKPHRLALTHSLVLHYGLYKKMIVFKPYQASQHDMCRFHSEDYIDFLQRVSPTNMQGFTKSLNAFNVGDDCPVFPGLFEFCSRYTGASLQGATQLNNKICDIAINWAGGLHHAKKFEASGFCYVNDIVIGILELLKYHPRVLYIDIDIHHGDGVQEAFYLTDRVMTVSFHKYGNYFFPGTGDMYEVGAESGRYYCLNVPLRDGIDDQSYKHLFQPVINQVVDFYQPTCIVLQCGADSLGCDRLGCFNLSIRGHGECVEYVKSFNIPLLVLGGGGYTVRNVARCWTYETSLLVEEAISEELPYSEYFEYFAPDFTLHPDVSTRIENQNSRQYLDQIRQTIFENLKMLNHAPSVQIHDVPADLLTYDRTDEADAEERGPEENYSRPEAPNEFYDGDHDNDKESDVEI", "experiment": "NVS_ENZ_hHDAC3: NovaScreen (NVS) Enzymatic Assay for human Histone Deacetylase 3 (HDAC3) (AID 2283163)", "outline": "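Recombinant human HDAC3 with fluorescent substrate, 1 h after dosing; product separated from substrate by electrophoretic mobility shift and read by fluorescence. Primary screen at 25 uM in duplicate; actives (e.g. ≥30% inhibition) retested in concentration-response up to 50 uM.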"}, "[5]": {"biological_target": "Protein deacetylase HDAC6 (Homo sapiens) (UniProt Q9UBN7)", "sequence (Q9UBN7 whole entry, looked up)": "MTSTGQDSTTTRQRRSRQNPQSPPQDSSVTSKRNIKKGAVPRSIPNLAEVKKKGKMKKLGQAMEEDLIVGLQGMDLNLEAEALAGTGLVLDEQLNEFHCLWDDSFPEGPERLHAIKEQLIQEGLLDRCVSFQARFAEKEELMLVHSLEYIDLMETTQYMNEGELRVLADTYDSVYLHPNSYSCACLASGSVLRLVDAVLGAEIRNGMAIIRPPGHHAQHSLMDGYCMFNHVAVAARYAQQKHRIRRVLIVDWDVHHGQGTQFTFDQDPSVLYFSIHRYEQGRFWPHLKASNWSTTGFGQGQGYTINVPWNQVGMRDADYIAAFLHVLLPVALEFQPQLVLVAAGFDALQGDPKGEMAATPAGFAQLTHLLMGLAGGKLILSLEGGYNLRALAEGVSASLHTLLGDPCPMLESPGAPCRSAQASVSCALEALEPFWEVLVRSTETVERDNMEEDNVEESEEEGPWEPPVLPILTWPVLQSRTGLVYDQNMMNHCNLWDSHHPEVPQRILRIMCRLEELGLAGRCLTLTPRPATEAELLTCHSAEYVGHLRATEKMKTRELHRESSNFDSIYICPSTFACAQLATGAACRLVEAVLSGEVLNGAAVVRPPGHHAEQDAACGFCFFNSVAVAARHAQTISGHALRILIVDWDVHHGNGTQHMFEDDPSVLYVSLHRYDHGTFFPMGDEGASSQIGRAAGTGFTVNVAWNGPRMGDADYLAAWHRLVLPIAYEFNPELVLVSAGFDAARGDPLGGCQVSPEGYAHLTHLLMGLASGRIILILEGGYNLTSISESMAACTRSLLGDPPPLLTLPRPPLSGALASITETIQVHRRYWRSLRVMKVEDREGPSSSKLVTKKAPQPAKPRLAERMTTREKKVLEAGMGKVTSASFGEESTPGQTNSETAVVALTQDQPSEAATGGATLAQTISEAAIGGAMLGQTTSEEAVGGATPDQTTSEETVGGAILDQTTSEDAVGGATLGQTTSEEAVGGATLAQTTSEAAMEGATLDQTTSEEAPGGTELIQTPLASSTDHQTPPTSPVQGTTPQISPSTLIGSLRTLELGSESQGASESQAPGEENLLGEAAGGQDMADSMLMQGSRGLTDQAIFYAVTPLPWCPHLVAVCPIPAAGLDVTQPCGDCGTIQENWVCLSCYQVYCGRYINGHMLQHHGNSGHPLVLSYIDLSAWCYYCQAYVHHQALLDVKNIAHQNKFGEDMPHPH", "experiment": "NVS_ENZ_hHDAC6: NovaScreen (NVS) Enzymatic Assay for human Histone Deacetylase 6 (HDAC6) (AID 2283164)", "outline": "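Recombinant human HDAC6 with fluorescent substrate, 1 h; product separated from substrate by electrophoretic mobility shift. Primary screen in duplicate at 25 uM; actives retested singly in concentration-response up to 50 uM, fitted relative to DMSO.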"}, "[6]": {"biological_target": "human Insulin Receptor (InsR), INSR (gene 3643) (UniProt P06213)", "sequence (P06213 whole entry, looked up)": "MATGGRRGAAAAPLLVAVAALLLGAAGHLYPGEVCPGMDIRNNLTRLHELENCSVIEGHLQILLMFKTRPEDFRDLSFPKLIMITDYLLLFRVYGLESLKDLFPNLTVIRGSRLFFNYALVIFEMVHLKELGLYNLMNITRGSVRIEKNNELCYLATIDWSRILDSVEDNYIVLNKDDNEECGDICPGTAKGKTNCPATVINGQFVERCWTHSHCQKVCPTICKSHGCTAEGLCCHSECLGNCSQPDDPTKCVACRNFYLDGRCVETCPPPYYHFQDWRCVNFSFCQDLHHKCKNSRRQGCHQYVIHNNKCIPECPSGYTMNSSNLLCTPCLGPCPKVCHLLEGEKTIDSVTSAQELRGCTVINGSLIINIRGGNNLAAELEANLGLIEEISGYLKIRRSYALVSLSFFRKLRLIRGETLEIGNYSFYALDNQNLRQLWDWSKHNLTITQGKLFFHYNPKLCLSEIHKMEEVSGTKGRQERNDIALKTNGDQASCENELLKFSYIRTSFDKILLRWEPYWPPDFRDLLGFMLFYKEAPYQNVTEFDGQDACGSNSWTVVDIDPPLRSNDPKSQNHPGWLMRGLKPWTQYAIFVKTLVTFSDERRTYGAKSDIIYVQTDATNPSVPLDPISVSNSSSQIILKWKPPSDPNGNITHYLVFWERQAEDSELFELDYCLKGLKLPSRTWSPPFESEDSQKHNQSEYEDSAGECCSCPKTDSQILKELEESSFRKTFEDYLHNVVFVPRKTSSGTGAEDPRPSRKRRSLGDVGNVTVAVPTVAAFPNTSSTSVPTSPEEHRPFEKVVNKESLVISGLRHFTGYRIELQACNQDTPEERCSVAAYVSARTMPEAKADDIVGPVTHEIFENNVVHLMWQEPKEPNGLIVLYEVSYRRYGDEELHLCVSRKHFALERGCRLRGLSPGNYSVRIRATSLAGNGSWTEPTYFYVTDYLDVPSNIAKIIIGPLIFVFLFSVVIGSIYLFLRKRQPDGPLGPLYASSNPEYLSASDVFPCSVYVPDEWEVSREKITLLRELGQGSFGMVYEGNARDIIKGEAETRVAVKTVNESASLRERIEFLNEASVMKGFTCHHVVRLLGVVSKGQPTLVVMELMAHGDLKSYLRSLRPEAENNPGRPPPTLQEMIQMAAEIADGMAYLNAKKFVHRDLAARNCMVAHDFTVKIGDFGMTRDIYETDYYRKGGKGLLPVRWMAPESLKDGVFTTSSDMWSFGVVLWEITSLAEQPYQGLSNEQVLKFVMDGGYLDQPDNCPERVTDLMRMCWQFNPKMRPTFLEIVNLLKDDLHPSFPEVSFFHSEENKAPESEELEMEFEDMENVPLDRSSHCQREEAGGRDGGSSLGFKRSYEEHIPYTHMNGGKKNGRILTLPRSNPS", "experiment": "NVS_ENZ_hInsR: NovaScreen (NVS) Enzymatic Assay for human Insulin Receptor (InsR) (AID 2283168)", "outline": "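Fluorescent substrate phosphorylation by recombinant kinase, product resolved by electrophoretic mobility shift, read 1 h after dosing. Screened in duplicate at 25 uM; hits (e.g., 30% inhibition) run in concentration-response to 50 uM; DMSO as baseline.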"}}, "note": "Records with an inconclusive call do not appear. Active and inactive are the calls of the source. The calls were made as follows: active = hit-call score of the fitted dose curve at least 0.9, where 1 is the maximum; inconclusive = response in the unintended direction; inactive = score below 0.9."}
{"smiles": "CN(C)[C@@H]1C(=O)C(C(N)=O)=C(O)[C@@]2(O)C(=O)C3=C(O)c4c(O)cccc4[C@@](C)(O)[C@H]3[C@H](O)[C@@H]12", "values": [{"measurement": "outcome", "setting": "[1]", "result": "inactive"}, {"measurement": "AC50", "setting": "[2]", "result": "15 µM (active)"}]}
{"smiles": "O=C(O)c1cc(Oc2ccc(C(F)(F)F)cc2Cl)ccc1[N+](=O)[O-]", "values": [{"measurement": "outcome", "setting": "[1]", "result": "inactive"}]}
{"smiles": "S=C1NCCN1", "values": [{"measurement": "outcome", "setting": "[3]", "result": "inactive"}]}
{"smiles": "CC(C)[C@H](C(=O)O[C@H](C#N)c1cccc(Oc2ccccc2)c1)c1ccc(Cl)cc1", "values": [{"measurement": "outcome", "setting": "[3]", "result": "inactive"}]}
{"smiles": "CNc1cnn(-c2cccc(C(F)(F)F)c2)c(=O)c1Cl", "values": [{"measurement": "outcome", "setting": "[4]", "result": "inactive"}]}
{"smiles": "O=c1ccc(=O)[nH][nH]1", "values": [{"measurement": "AC50", "setting": "[4]", "result": "14.5 µM (active)"}]}
{"smiles": "N#CSCSC#N", "values": [{"measurement": "AC50", "setting": "[5]", "result": "3.68 µM (active)"}]}
{"smiles": "CCOP(=S)(OCC)Oc1cc(C)nc(C(C)C)n1", "values": [{"measurement": "outcome", "setting": "[5]", "result": "inactive"}]}
{"smiles": "CCC(=NOC/C=C/Cl)C1=C(O)CC(C2CCOCC2)CC1=O", "note": "(configuration not stated)", "values": [{"measurement": "outcome", "setting": "[6]", "result": "inactive"}]}
{"smiles": "CCNc1nc(Cl)nc(NC(C)(C)C#N)n1", "values": [{"measurement": "outcome", "setting": "[6]", "result": "inactive"}]}
{"smiles": "C=C(C)[C@H]1Cc2c(ccc3c2O[C@@H]2COc4cc(OC)c(OC)cc4[C@@H]2C3=O)O1", "values": [{"measurement": "outcome", "setting": "[2]", "result": "inactive"}]}
